The list is not random: actives were taken first. Their share in the collection is about 4.3%.
NALP1 inh: NALP1 inflammasome inhibitors in reconstituted yeast, colorimetric, S. cerevisiae, triplicate retest | inhibition, % at 10 µM | AID 2071, 2009 | actives 0.61% (n = 280,000) | S. cerevisiae NALP1/ASC/caspase-1 growth, X-gal OD620, 72 h; in the data active = inhibition mostly above about 24%, no sharp cut-off; inactive = mostly below about 32%
Yeast superoxide: reduction of superoxide in aged yeast, primary screen, HTS | S. cerevisiae aged cells, superoxide DHE fluorescence; hits give low values | superoxide response (% of plate mean), % at 10 µM | actives 0.18% (n = 330,000);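 active = superoxide response under a set limit, about three screen SD below normal, cut at about 65% in these data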;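 also: yeast aged for seven days with compound at 30 °C before DHE staining; 100% = average MFI of all compound-treated wells on the plate with controls excluded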
GRIN3A LBD mod: binders of NR3A ligand-binding domain, primary screen, biophysical, differential scanning fluorimetry, uHTS | NR3A LBD differential scanning fluorimetry, Tm shift; 0% = protein alone, 100% = glycine-bound protein | Glutamate receptor ionotropic, NMDA 3A (GRIN3A) ligand-binding domain | Tm shift relative to glycine control, % at 25 µM | actives 2.5% (n = 340,000);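 active = melting temperature shift of at least 10% of the positive control shift, at one fixed dose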
UBC13 inh: UBC13 polyubiquitin chain formation inhibitors, primary screen, biochemical, TR-FRET, uHTS. Ubiquitin-conjugating enzyme E2 N (Homo sapiens), P61088. inhibition, % at 20 µM. actives 0.47% (n = 330,000); in the data active = inhibition above about 45%, passing the limit was not always enough
dFosB act: activators of delta FosB homodimer, primary screen, biochemical, fluorescence polarization, TAMRA-CDK5 oligo, single point; actives 0.99% (n = 340,000); AID 493131, 2011; Protein FosB (Mus musculus), P13346; activation, % at 25 µM; purified delta FosB; percent of positive-control signal above neutral wells;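 active = mean activation above about 17%, with every replicate also reaching it, limit read from the data, passing the limit was not always enough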
Target sequence (P13346 whole entry, looked up): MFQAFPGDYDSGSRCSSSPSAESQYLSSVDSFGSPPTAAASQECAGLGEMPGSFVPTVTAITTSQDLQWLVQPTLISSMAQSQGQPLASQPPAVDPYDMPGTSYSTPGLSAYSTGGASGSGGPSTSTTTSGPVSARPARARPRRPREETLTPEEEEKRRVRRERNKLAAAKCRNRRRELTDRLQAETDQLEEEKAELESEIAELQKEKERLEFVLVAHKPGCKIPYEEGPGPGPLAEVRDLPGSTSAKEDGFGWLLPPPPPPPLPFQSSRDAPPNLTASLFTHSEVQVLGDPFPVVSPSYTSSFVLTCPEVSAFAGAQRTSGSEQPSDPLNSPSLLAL
* = called active by the depositor; . = no result given.

SMILES	NALP1 inh	Yeast superoxide	GRIN3A LBD mod	UBC13 inh	dFosB act
CCN(c1ccccc1)S(=O)(=O)c1ccc(Cl)c(NC(=O)COC(=O)c2ccc(O)cc2)c1	22	112	16*	6	10
CCN(C(=O)CSc1nc2ccccc2[nH]1)C1CCS(=O)(=O)C1 (stereo unspecified)	.	93	0	-11	-4
Cc1onc(-c2c(F)cccc2Cl)c1C(=O)Nc1cc(S(=O)(=O)N2CCCCC2)ccc1O	.	.	16*	.	-8
CC(=O)n1c2c(c3ccccc31)OC(N)=C(C#N)C2c1ccc(C(C)C)cc1 (stereo unspecified)	34*	96	2	-12	-4
CC(=NNc1ccc2ccccc2n1)c1ccccc1O	.	.	24*	.	-8
O=C(Nc1ccc(N2CCOCC2)c(Cl)c1)c1cccc(F)c1	22	93	12*	4	1
Cc1ccc2sc(N(CCCN(C)C)C(=O)c3ccc(S(=O)(=O)N(C)Cc4ccccc4)cc3)nc2c1C	.	102	2	39	16
O=C1C(=O)N(CCCO)C(c2ccc(Br)cc2)/C1=C(\O)c1ccc(Br)cc1 (stereo unspecified)	-6	112	-2	-7	-4
CC1CCc2nc(NC(=O)Nc3ccc4c(c3)OCO4)sc2C1 (stereo unspecified)	8	85	31*	2	1
CN1CCN(c2ccc(Cl)cc2NC(=O)C2COc3ccccc3O2)CC1 (stereo unspecified)	32*	104	0	5	-8
O=S(=O)(Nc1ccc(-c2nnc(SCc3ccc(Cl)cc3)o2)cc1)c1ccccc1	10	116	14*	-24	2
CS(=O)(=O)c1nsc2nc(=O)c(/C=C3\C=Nc4ccccc43)c(N)n12	11	109	39*	-15	0
CC(C)CCN1CCC(CN2C(=O)C(=O)NC[C@@H]2Cc2ccccc2)CC1	.	.	3	.	5
CCOC(=O)N1CCN(C(=O)c2c[nH]c3ccc(S(=O)(=O)N(C)c4cccc(C)c4)cc3c2=O)CC1	23	93	0	-10	-10
CCCC(=O)Nc1ccc(C(=O)Nc2cc(C(F)(F)F)ccc2Cl)cc1	15	88	-1	2	6
Cc1ccc(OCC(=O)N/N=C/c2c[nH]c3ccccc23)c([N+](=O)[O-])c1	4	101	24*	6	-3
CC(C)C[C@@H](CN1CCC[C@@H]1CN1C(=O)C(=O)NC[C@@H]1Cc1ccccc1)N1C[C@H](Cc2ccc(O)cc2)N(CCc2ccccc2)C(=O)C1=O	.	.	-1	.	-18
CCN(CC)CCNC(Cc1ccccc1)c1cccc(OC)c1 (stereo unspecified)	.	.	13*	.	0
CCCn1cnc2c1c(=O)n(CCCCC(C)=O)c(=O)n2C	.	96	-3	18	0
CCOc1ccccc1NC(=S)N1CCN(c2ccc(OC)cc2)CC1	-6	94	10*	8	-6
CCCn1nnc(NC(=S)NC(=O)c2ccc(-c3ccc(Br)cc3)o2)n1	-112	95	1	-32	-8
COc1ccc(-c2ncccc2OC(=O)C23CC4CC(CC(C4)C2)C3)cc1	37	95	16*	12	2
C/C(=N/NC(=O)c1ccccc1)c1ccc(NC(=O)C(F)(F)F)cc1	18	84	-30	-23	5
Cc1cccc(NC(=O)c2oc(=O)c3ccccc3c2-c2ccccc2)c1C	23	104	16*	-10	-2
O=C(Nc1ccc2c(c1)OCO2)c1ccc(Br)s1	18	116	21*	18	-6
SMILES	NALP1 inh	Yeast superoxide	GRIN3A LBD mod	UBC13 inh	dFosB act
O=c1c2ccccc2[nH]c(=S)n1Cc1cccnc1	1	105	-1	19	1
Cc1cc(Cc2ccc([N+](=O)[O-])cc2)c(C)cn1	14	99	-2	3	-7
CCCNC(=O)CCCCn1c(=S)[nH]c2c([nH]c3ccc(OC)cc32)c1=O	-2	101	2	-4	10
O=C(Nc1cccc(Cl)c1)OCCOC(=O)Nc1cccc(Cl)c1	.	.	29*	.	-3
CCCCCCCNC(=O)C1(CC2CC(c3ccc(Cl)cc3)=NO2)CCN(C(=O)Cc2ccc(F)cc2)CC1 (stereo unspecified)	10	96	-1	-3	1
CCCCOc1ccc(/C=C/C(=O)Nc2ccc(C(N)=O)cc2)cc1	27	93	22*	-20	-8
Oc1cc(Nc2cccnc2)cc2cccnc12	.	139	-3	17	-5

Compound activity from PubChem.
